# PubChem BioAssay
# Assays:
# [1] = system: Human papillomavirus type 1a protein E7 (residues 44-93); assay: small molecules binding HPV E7 44-93 – biochemical, small-molecule microarray, residues 44-93, 635 nm fluorescence, primary screen (AID 1108); conditions: fluorescence 635 nm, higher = more signal;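 further: E7 fragment applied at 1 µg/mL in TBST for 1 h at 4 C; score combines spot fluorescence with its signal to noise ratio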
# [2] = hepatitis C replication reporter changes, two-sided – Huh7 cells, luciferase reporter, HCV replication inhibitor project, primary screen (AID 1109); conditions: Huh7 HCV replicon luciferase reporter, 48 h; higher = more signal;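 further: huh7 hepatoma cells harbouring a luciferase neomycin HCV replicon reporter; luciferase luminescence as measure of HCV replicon replication; test concentration not given here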
# [3] = target: Left-right determination factor 2 (Homo sapiens) (UniProt O00292); assay: small molecules binding LEFTY2 protein – biochemical, small-molecule microarray, 635 nm fluorescence scan, primary screen (AID 1110); conditions: higher = more signal
# Left-right determination factor 2 (Homo sapiens), sequence (O00292 whole entry, looked up): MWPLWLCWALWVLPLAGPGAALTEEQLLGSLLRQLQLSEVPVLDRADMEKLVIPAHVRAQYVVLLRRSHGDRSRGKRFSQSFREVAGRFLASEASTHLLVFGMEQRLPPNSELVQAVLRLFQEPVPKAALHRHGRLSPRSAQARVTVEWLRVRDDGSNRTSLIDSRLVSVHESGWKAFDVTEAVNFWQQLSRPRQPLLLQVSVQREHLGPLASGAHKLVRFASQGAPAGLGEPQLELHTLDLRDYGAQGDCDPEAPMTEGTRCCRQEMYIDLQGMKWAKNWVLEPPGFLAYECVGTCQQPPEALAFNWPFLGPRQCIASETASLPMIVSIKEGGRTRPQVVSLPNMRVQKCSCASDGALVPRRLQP
# [4] = target: Calmodulin-1 (Homo sapiens) (UniProt P0DP23); assay: small molecules binding calmodulin-1 with EGTA – biochemical, small-molecule microarray, Cy5-labelled CALM1, profiling panel (AID 1111); conditions: Cy5-CALM1 binding fluorescence, higher = more signal;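 further: labelled calmodulin applied in Tris saline Tween buffer holding calcium plus EGTA and DTT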
# [5] = target: Calmodulin-1 (Homo sapiens) (UniProt P0DP23); assay: small molecules binding Ca-loaded calmodulin-1 – biochemical, small-molecule microarray, Cy5-labelled CALM1, plus calcium, artefact control for SMM control-protein annotation, profiling panel (AID 1112); conditions: Cy5-CALM1 binding fluorescence, higher = more signal;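 further: score merges spot fluorescence with signal to noise from triplicate slides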
# [6] = probe aWnt5a binding to arrayed compounds – biochemical, biotinylated probe, 635/667 nm fluorescence, primary screen (AID 1113); conditions: small-molecule microarray, higher = more signal;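 further: score merges 667 nm fluorescence intensity with signal-to-noise per printed feature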
# [7] = probe aShh binding to arrayed compounds – biochemical, biotinylated probe, 635/667 nm fluorescence, primary screen (AID 1114); conditions: small-molecule microarray, higher = more signal;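 further: probe is biotin-labelled aShh protein from a stem cell growth factor screen; measures binding of labelled protein to compounds printed on the slide; score merges feature fluorescence at 667 nm with signal-to-noise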
# [8] = probe aNog binding to arrayed compounds – biochemical, biotinylated probe, 635/667 nm fluorescence, primary screen (AID 1115); conditions: small-molecule microarray, higher = more signal;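 further: probe is biotinylated aNog protein used at 0.15 µg/mL for 1 h at 4 C; z-score combines 667 nm fluorescence of each spot with its signal to noise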
# [9] = target: Torsin-1A-interacting protein 1 (Homo sapiens) (UniProt Q5JTV8); assay: compound microarray binding of lysate hLAP1 – cell lysate, small-molecule microarray, COS7 lysate, 635/667 nm fluorescence, primary screen (AID 1116); conditions: 635 nm fluorescence, higher = more signal
# Torsin-1A-interacting protein 1 (Homo sapiens), sequence (Q5JTV8 whole entry, looked up): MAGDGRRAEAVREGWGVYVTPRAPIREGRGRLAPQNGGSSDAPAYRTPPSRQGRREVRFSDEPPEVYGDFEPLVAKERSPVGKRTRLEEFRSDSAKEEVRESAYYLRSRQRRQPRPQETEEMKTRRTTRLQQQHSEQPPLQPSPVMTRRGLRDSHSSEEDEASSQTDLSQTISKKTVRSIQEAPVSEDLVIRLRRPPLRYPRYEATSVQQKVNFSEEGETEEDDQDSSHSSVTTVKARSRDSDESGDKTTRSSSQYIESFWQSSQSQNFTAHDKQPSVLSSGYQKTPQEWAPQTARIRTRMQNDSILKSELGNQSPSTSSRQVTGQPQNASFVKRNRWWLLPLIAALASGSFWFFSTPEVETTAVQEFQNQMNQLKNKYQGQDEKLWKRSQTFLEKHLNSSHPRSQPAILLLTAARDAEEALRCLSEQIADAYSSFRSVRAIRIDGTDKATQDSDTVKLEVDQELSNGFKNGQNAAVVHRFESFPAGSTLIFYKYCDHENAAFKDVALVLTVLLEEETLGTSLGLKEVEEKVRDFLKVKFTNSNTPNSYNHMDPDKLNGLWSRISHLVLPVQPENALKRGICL
# [10] = target: Alpha-bungarotoxin (Bungarus multicinctus) (UniProt P60615); assay: compounds binding labelled alpha-BTX control protein – biochemical, small-molecule microarray, Alexa647 label, 635/667 nm fluorescence, artefact control for SMM control protein annotation, profiling panel (AID 1117); conditions: alpha-BTX-A647 binding fluorescence, higher = more signal
# Alpha-bungarotoxin (Bungarus multicinctus), sequence (P60615 whole entry, looked up): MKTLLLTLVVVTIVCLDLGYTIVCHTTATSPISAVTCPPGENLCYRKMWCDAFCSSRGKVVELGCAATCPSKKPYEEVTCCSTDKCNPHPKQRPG
SMILES,composite z-score [1],z-score [2],composite z-score [3],composite z-score [4],composite z-score [5],composite z-score [6],composite z-score [7],composite z-score [8],composite z-score [9],composite z-score [10]
CC(C)C(CO)N1C(=O)[C@@H]2[C@H]3C(=O)OCC=C[C@H]3OC23C=CCN(c2ccc4ccccc4c2)C(=O)[C@@H]13 (stereo not given in full),-0.177,-0.453,-0.425,-0.468,-0.367,-0.148,-0.283,-0.463,-1.05,-0.256
Cc1ccc(S[C@]2(C(=O)NCCCN(C)C)CC(=O)N(Cc3ccccc3)[C@@H]2c2ccc(CO)cc2)cc1,-0.364,-1.7,-1.03,-0.676,-0.674,-0.184,-0.145,0.604,1.17,0.75
C=C(C(=O)CC[C@H](OC(=O)c1cccnc1)c1ccccc1OCCO)C(C)C,1.05,-2.71,0.753,-0.62,-1.24,0.121,-0.0035,-0.176,1.99,0.892
O=c1cccc(-c2ccc3ccccc3c2)o1,-0.0853,0.0929,-0.135,-0.545,0.03,-0.184,-0.136,-0.219,0.407,0.687
CC(C)OC(=O)C1=CCC(c2cccc(Cl)c2)O1 (stereo not given),1.07,-2.34,-1.44,0.222,0.45,0.0654,0.16,-0.347,0.0025,0.274
CCCC[C@H]1C[C@@H]1[C@@H]1N(P(=O)(c2ccccc2)c2ccccc2)[C@](CO)(c2ccccc2)CC12CC2,0.992,-2.4,-1.58,1.85,1.08,0.188,0.562,1.75,0.0187,-0.0785
CN1C(=O)C2C=CC(C(O)C=Cc3ccc([N+](=O)[O-])cc3)N(N3CCCCC3)C2C1=O (stereo not given),0.974,0.789,0.443,2.44,0.925,0.613,0.926,1.66,0.856,2.07
C=CCOC(=O)[C@@H]1[C@H]2C(=O)O[C@H](c3ccccc3)[C@H](c3ccccc3)N2[C@H](c2ccc(OCCOC(=O)[C@H]3C[C@H]4C(=O)N[C@@H](CC(C)C)C(=O)N4[C@H]3c3cccc(OCCO)c3)cc2)[C@@]12C(=O)Nc1ccc(I)cc12,1.44,-1.34,0.697,0.896,0.163,-0.0721,0.337,0.0852,0.921,2.52
CCN(CC)c1ccc(N2CC=CC34O[C@@H]5C=CCCOC(=O)C5[C@H]3C(=O)N(CCCO)[C@@H]4C2=O)cc1 (stereo not given in full),-0.591,0.0997,0.0606,-0.409,-0.977,-0.176,-0.294,-0.288,-0.273,-1.17
C=C(COC)C(=O)CC[C@H](OC(=O)c1cccnc1)c1ccccc1OCCO,0.862,-3.13,0.53,-0.0382,-0.689,-0.0479,-0.138,0.437,1.08,0.443
CN1C(=O)C2C=CC(C(O)C(c3ccccc3)c3ccccc3)N(Nc3ccccc3)C2C1=O (stereo not given),1.42,-1.13,-0.0076,1.29,0.567,0.137,0.216,0.713,0.597,1.34
CCOC(=O)N1C(c2ccc(OCCCO)cc2)=NC(C(=O)OC)N1C(=O)OCC (stereo not given),1.38,-3.72,0.537,1.25,0.127,-0.0685,-0.279,0.0036,0.935,0.439
C[N+](C)(C)CCCCNC(=O)[C@H]1C[C@H]2C(=O)N3CCC[C@H]3C(=O)N2[C@H]1c1ccc(O)cc1,0.257,-1.25,1.28,-0.546,-0.368,-0.0236,-0.0146,-0.0662,2.01,1.57
C=CCN1Cc2ccccc2C[C@@]2(COC(c3ccc(OCCCO)cc3)=N2)C1=O,1.42,-0.908,0.588,0.175,-0.583,0.0633,0.13,0.373,1.33,0.34
C=CC[C@@]1(C(=O)NCc2ccccc2)N=C(c2ccc(OCCCO)cc2)O[C@@H]1c1ccccc1CN=[N+]=[N-],1.41,-2.31,-0.511,1.13,0.429,0.0676,0.448,0.622,1.1,1.28
O=C1O[C@H](c2ccccc2)[C@H](c2ccccc2)N2[C@H]1[C@@H](C(=O)N1CCCCCCC1)[C@]1(C(=O)Nc3ccc(C#CC4=CCCCC4)cc31)[C@H]2c1ccc(O)cc1,1.54,-2.29,1.78,3.22,2.02,1.68,3.35,3.53,5.98,5.18
COc1ccc([Si](C)(C)[C@H]2[C@H](CC(=O)N3Cc4ccccc4C[C@H]3CO)O[C@@]3(C(=O)N(Cc4cccc(I)c4)c4ccccc43)[C@@H]2C)cc1,0.276,-3.8,0.947,-0.551,1.49,-0.124,0.0815,-0.1,0.225,-0.0241
CC(C)C[C@@H]1NC(=O)[C@@H]2C[C@H](C(=O)NCCCCN(C)C)[C@H](c3ccc(O)cc3)N2C1=O,-0.256,-0.556,-1.58,-0.685,0.33,-0.0977,-0.0553,-0.0791,0.864,-0.318
COc1ccc(C(=O)Nc2cccc(CN3C(=O)[C@@]4(O[C@@H](CC(=O)N5Cc6ccccc6C[C@H]5CO)[C@H]([Si](C)(C)c5ccc(OC)cc5)[C@H]4C)c4ccccc43)c2)cc1,-0.296,-3.74,0.904,-0.0023,-0.68,-0.0643,0.353,0.118,0.965,1.27
CN1C(=O)C2C=CC(C(O)c3ccc(Br)cc3)N(Nc3ccccc3)C2C1=O (stereo not given),-0.0441,0.15,-1.43,-0.209,0.394,-0.124,-0.178,0.154,0.65,-0.292
COC(=O)C(CC#Cc1ccc2c(c1)[C@]1(C(=O)N2)[C@H](C(=O)N2CCCCCCC2)[C@H]2C(=O)O[C@H](c3ccccc3)[C@H](c3ccccc3)N2[C@@H]1c1ccccc1OCCO)C(=O)OC,1.6,-1.88,1.8,3.11,1.85,1.59,3.17,3.79,6.01,4.45
O=C1OCCC/C=C\[C@H]2OC34C=CCN(Cn5nnc6ccccc65)C(=O)[C@H]3N(CCCO)C(=O)[C@@H]4C12 (stereo not given in full),0.692,-1.01,-2,-0.44,0.458,-0.191,0.0952,0.574,2.11,-1.75
C=C[C@H](C)[C@H](OC(=O)Nc1ccc(OC)cc1)c1ccc(O)c2ccccc12,-0.942,-3.3,-0.654,-1.38,-0.881,-0.129,-0.0709,-0.0691,0.041,-0.596
CCOC(=O)C=Cc1cccc(OC)c1O,-0.0381,1.61,-1.23,0.155,-0.551,-0.122,-0.212,-0.344,-0.0817,0.254
CS(=O)(=O)CCOC(=O)C1=CC(c2ccc(CO)cc2)=CC(c2cccs2)N(Cc2cccc(OC(F)(F)F)c2)C=C1C(=O)OCCS(C)(=O)=O (stereo not given),0.869,-2.19,0.192,1.75,0.707,0.0044,-0.102,-0.475,0.796,0.904
CC(=O)N1Cc2ccccc2C[C@@]2(N=C(c3ccc(OCCCO)cc3)O[C@H]2c2ccccc2)C1=O,0.671,-2.83,0.587,1.26,0.465,-0.0051,0.0895,0.909,2.05,2.37
